Compound activity deposited in PubChem BioAssay by several laboratories.
Hits are enriched below; roughly 2.2% of the tested compounds scored in any of these assays.
IEC-6 tox: cytotoxicity in IEC-6 intestinal epithelial cells, primary screen, cytotoxicity control for KLF5 inhibitor project, cell-based, luminescence | IEC-6 cytotoxicity, luminescence viability | inhibition, % at 5 µM | hit rate 0.78% among 290,000 | AID 1825, 2009
Ba/F3 V617F tox: reduced viability of JAK2V617F-dependent Ba/F3 cells, primary screen, JAK2V617F inhibitor project, cell-based, Ba/F3 EpoR-JAK2V617F, luminescence; ATP luminescence; inhibition, % at 5.6 µM; hit rate 1.1% among 220,000;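 active = inhibition above the campaign mean plus 3 SD over all tested compounds, cut at about 24% in these data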;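 also: cytokine-independent growth of Ba/F3 cells driven by EpoR plus mutant JAK2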
KLF5 inh: KLF5 expression inhibitors, primary screen, DLD-1 cells, luminescence; DLD-1 KLF5 promoter-luciferase reporter; inhibition, % at 5 µM; hit rate 0.23% among 290,000; AID 1700, 2009;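 active = inhibition above a per-plate limit of that plate's mean compound inhibition plus 3 SD, cut at about 60% in these data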;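 also: higher means less KLF5 promoter-driven luciferase light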
aSyn 5UTR inh: MLPCN primary screen, SNCA 5' untranslated region; inhibition, % (tested at 7.5 µM); hit rate 0.82% among 300,000; alpha-synuclein 5'UTR reporter, inhibitor activity; in the data active = inhibition above about 60%;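 also: H4 neuroglioblastoma cells stably carrying SNCA 5'UTR luciferase fusion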
BaF3 tox: parental Ba/F3 cell viability inhibition, counter-screen for JAK2V617F inhibitor project, murine pro-B, CellTiter-Glo luminescence; CellTiter-Glo ATP luminescence; inhibition, % at 5.6 µM; hit rate 1.1% among 220,000; AID 1486, 2009;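 active = inhibition above a per-campaign cutoff, the mean inhibition of all tested compounds plus 3 SD, cut at about 27% in these data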
APP transl inh: inhibitors of APP translation via 5'UTR reporter, primary screen, APP 5'UTR luciferase, SH-SY5Y cells; SH-SY5Y APP 5'UTR-luciferase reporter, luminescence; inhibition, % at 2 µM; hit rate 0.82% among 190,000; AID 1285, 2008;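 active = inhibition above a set limit, derived from the sample mean plus 3 SD, cut at about 45% in these data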
IEC-6 cytotox cf: cytotoxic compounds in IEC-6 epithelial cells, confirmation, cytotoxicity control, cell-based, luminescence; shares compounds with IEC-6 tox; IEC-6 rat intestinal epithelial viability; inhibition, % at 5 µM; hit rate 63% among 1,900
Hits are given with their value; - = inactive; . = not tested or not shown. Rule as the data show it, unless noted: active = inhibition above about 22%; inactive = the rest.

SMILES | IEC-6 tox | Ba/F3 V617F tox | KLF5 inh | aSyn 5UTR inh | BaF3 tox | APP transl inh | IEC-6 cytotox cf
CN(C)C(=S)Nc1nc2ccccc2s1 | 30.2 | - | - | - | - | - | -
COc1ccc(C)cc1NC(=O)CCNC(=O)Cn1cnc2ccccc2c1=O | - | . | - | - | . | . | .
Cc1cccc(/C=N/NC(=O)c2c(-c3ccccc3)noc2C)c1O | 27 | . | - | 62 | . | . | 48
COC(=O)C1=C(C)NC(C)=C(C(=O)OC)C1c1ccc2ccccc2n1 | - | - | - | - | - | . | .
CC(NC(=O)c1ccc([N+](=O)[O-])o1)C12CC3CC(CC(C3)C1)C2 (stereo not given) | 60 | . | - | - | . | . | -
CC(=O)c1ccc(Nc2cc(C)nc3c(C)cccc23)cc1 | 81 | 77 | - | - | 76 | 87 | 60
COc1cc2ncnc(NCc3cc(F)ccc3F)c2cc1OC | 37.1 | . | - | - | . | . | -
CCCCNC(=O)CC(C(=O)N1CCc2ccccc21)n1ccnc1 (stereo not given) | - | - | - | - | - | - | .
COc1ccc(NC(=O)c2cccnc2)c([N+](=O)[O-])c1 | 46 | 66 | - | - | 60 | - | 30
CCOc1ccc(S(=O)(=O)N2CCC(C(=O)NC3CCCC3)CC2)cc1 | - | . | - | - | . | . | .
COc1ccc(N2CC(C(=O)NCc3n[nH]c(=O)c4ccccc34)CC2=O)cc1 (stereo not given) | . | . | . | - | . | . | .
c1ccc(N2CCN(CC3CCCCC3)CC2)cc1 | - | . | - | - | . | . | .
COc1ccc2cc(/C=N/NC(=O)c3c(Cl)cnn3C)c(Cl)nc2c1 | - | - | - | - | - | - | .
NC(=O)c1oc2ccccc2c1NC(=O)c1ccc([N+](=O)[O-])o1 | 100 | . | - | 100 | . | . | 57
Nc1ccccc1C(=O)NCC1(c2ccccc2)CCCC1 | - | . | - | - | . | . | .
COc1ccc2[nH]c(-c3cccc(F)c3)cc(=O)c2c1 | 75 | 76 | - | 63 | 74 | 93 | 60
Nc1cccc(C(=O)OCC(=O)Nc2cccc3c2C(=O)c2ccccc2C3=O)c1 | - | - | - | - | - | - | .
O=C(c1c[nH]c2ccccc12)C(Cl)c1ccccc1 (stereo not given) | 33 | . | - | - | . | . | -
O=C(OCC(=O)N1CCCc2ccccc21)c1ccc(F)c(S(=O)(=O)N2CCOCC2)c1 | . | . | . | - | . | . | .
Cc1ccc(NC(=O)CCN2C(=O)c3ccccc3C2=O)cc1 | - | . | - | - | . | . | .
CCc1nc2ccccc2c(NC(=O)CN2CC(C)CC(C)C2)c1C (stereo not given) | - | - | - | - | - | - | .
Cc1ccc(CN2CCNC(=O)C2CC(=O)N(C)CCc2cnn(C)c2)cc1 (stereo not given) | - | . | - | - | . | . | .
COC(=O)COc1ccc(/C=N/NC(=O)CN(c2ccccc2OC)S(=O)(=O)c2ccccc2)cc1 | 49.0 | . | - | - | . | . | -
O=C(O)/C=C/c1cccc(OCc2ccccc2)c1 | - | - | - | - | - | - | .
O=C(Nc1ccc2c(c1)OCO2)c1ccc([N+](=O)[O-])cc1[N+](=O)[O-] | - | . | - | - | . | . | .
SMILES | IEC-6 tox | Ba/F3 V617F tox | KLF5 inh | aSyn 5UTR inh | BaF3 tox | APP transl inh | IEC-6 cytotox cf
CCOc1cc(/C=C2\CN(CC)C/C(=C\c3ccc(O)c(OCC)c3)C2=O)ccc1O | 74 | . | - | 102 | . | . | 23
O=C(NN(c1ccccc1)c1ccccc1)c1ccc([N+](=O)[O-])o1 | 27 | - | - | - | - | - | -
CCOc1ccc(Nc2c3ccccc3nc3ccccc23)cc1 | 72.0 | 75.7 | - | - | 68.2 | . | 44.3
Cc1ccc(SCC(=O)Nc2ccc(N3CCN(C)CC3)c(F)c2)c(C)c1 | - | - | - | - | - | - | .
CC(=O)c1ccc(Nc2cc(C)nc3ccccc23)cc1 | 38 | - | - | - | - | - | 35
COC(=O)c1ccc(Nc2cc(C)nc3ccc(C)cc23)cc1 | 26 | - | - | - | - | . | 27
CCc1ccc(S(=O)(=O)Nc2cc3c(cc2C)n(C)c(=O)n3C)cc1 | 48 | . | - | - | . | . | 40
CCOc1ccc(NC(=O)CCC(=O)c2ccc(F)cc2)cc1 | - | . | - | - | . | . | .
CC(C)N1CCC(=NNc2ccc(S(=O)(=O)N3CCOCC3)cc2[N+](=O)[O-])CC1 | - | - | - | - | - | - | .
Cc1cnc(NC(=O)C2CC(=O)N(c3cccc(Cl)c3)C2)s1 (stereo not given) | 73 | . | - | - | . | . | 33
CCOc1ccc(N(CC(=O)Nc2ccc(C)c(C)c2)S(=O)(=O)c2c(C)noc2C)cc1 | - | - | - | - | - | - | .
COc1cc(-c2noc(C)c2C#Cc2ccsc2)cc(OC)c1OC | 83 | . | - | 69 | . | . | 61
C/C(=N\S(=O)(=O)c1ccc(C)cc1)N1CCN(S(=O)(=O)c2ccccc2)C1 | - | - | - | - | - | - | .
COc1ccc(-n2c(C)cc(C3=NNC(=NC4CC4)SC3)c2C)cc1 | - | - | - | . | - | - | .
Cc1nn2cc(-c3ccccc3)nc2[nH]c1=O | - | - | - | - | - | - | .
O=C(Nc1ccc(N2CCN(C(=O)c3cccs3)CC2)cc1)c1cccc(F)c1 | - | . | - | - | . | . | .
CC(C)n1cc(NC(=O)c2cc(-c3ccccc3)on2)cn1 | 64 | 41 | - | - | 28 | 77 | 46
CCOC(=O)c1ccccc1NC(=O)Cn1c(-c2nonc2N)nc2ccccc21 | 77 | 79 | - | 73 | 75 | 94 | 52
COC(=O)C1=C(C)NC(C)=C(C(=O)OC)C1c1cc2cc(C)ccc2[nH]c1=O | - | - | - | - | - | - | .
COc1ccc(-c2nn(-c3ccccc3)cc2/C=N/O)cc1OC | 26.7 | . | - | - | . | . | -
O=C(Nc1nc2ccccc2[nH]1)C1CC1 | 32.6 | - | - | - | 50.3 | - | -
COc1ccc(-c2cn(-c3ccc(OC)cc3)c3[n+]2-c2ccccc2CC3)cc1 | 25 | 95 | - | - | 77 | - | 26
Cc1[nH]c(=S)[nH]c(=O)c1CCOc1ccccc1 | - | - | - | - | - | - | .
O=C(CSc1nnnn1C1CC2CCC1C2)Nc1ccnc2ccccc12 (stereo not given) | 35.9 | 68.3 | - | . | 63.0 | - | -
NS(=O)(=O)c1ccc(NC(=O)CN2C(=O)C3C4C=CC(C4)C3C2=O)cc1 (stereo not given) | - | - | - | - | - | - | .
COc1ccc(NS(=O)(=O)c2cc(-c3cnc(C4CC4)o3)ccc2C)cc1 | 81 | . | - | 82 | . | . | 74
NNc1ccc2c(C(F)(F)F)cc(C(F)(F)F)nc2n1 | - | - | - | - | - | - | .
CCC1=Nc2cc(C(=O)O)ccc2Sc2ccccc21 | - | - | - | - | - | - | .
COc1ccc(NS(=O)(=O)c2cccc(C(=O)NNC(=O)CNC(=O)c3ccccc3F)c2)cc1 | . | . | . | - | . | . | .
